Assay results reported in PubChem BioAssay AID1508600 (Functional Genomics Laboratory (NCATS/FGL), 2020).
The campaign covered roughly 53,000 sequences. About 3,700 (7%) were called active.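 How the source made its calls: active means gene knockdowns whose robust z-score for IL-1 alpha signal is at least 2 or at most -2, so actives lie on both sides; inactive means the rest.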 Many of the other results were omitted from the sample, so actives are more common in it than they were.

assay: Components of the Cytosolic LPS Sensing Pathway: Gene Identification via Genome-wide siRNA Screen; details: RAW264.7 macrophages, IL-1a HTRF, actives lie on both sides, screened at 100 nM (by protocol), cells primed 5 h with Pam3CSK4 first;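 further: robust z of the log signal after scaling to non-targeting control siRNA wells of the plate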
In short: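 IL-1a HTRF of supernatants after 24 hour LipidA transfection of Pam3CSK4-primed (5 hours) RAW264.7 cells, 48h post-siRNA transfection (100 nM). Scores: percent of plate negative-control median, then log-based robust z-score.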

z-score, inactive:
GGCCUUGAAAUCGUUUUUUTT against Tceal8 0.534
GACUUCAGACAAAUAGUGCTT against Lce1i -1.24
GGACUGUGAUCAGGUUUGUTT against Elk3 0.695
GCCUGCUUAAGCUACUUAUTT against Fam210b -1.04
GCUUUGUGAUGGAUUACUATT against Ccl4 1.85
CCUUUUUCUGGAUUGGAAUTT against Klrd1 -0.00525
GCAGAUGCGCUUGGAACUUTT against Pde4b 0.0658
GGAAAUGCUACUGCUUGGATT against 1700030K09Rik 1.2
GGAGAAAAUUGUCAAGAAGTT against Ift122 -0.824
GCGAUUGUGCUUUUGAGCCTT against Tanc2 1.97
GGAGAAAUUCAAAAGGAAUTT against Ms4a6d -0.764
CCUGCACUACUGGAUUGGATT against Vill 0.265
GGAGGAAGCUGAACUCUGGTT against Ehmt2 -0.655
GCACAUCGGCCUUAAGUCATT against Supt4a -0.833
GCUCCUAAUGGAAAGAACGTT against Pla2g4d 0.0914
GGAAAUAAAGUCCAUAGAATT against B3gnt3 0.00261
GGAAUAAAGUGUUGUGUCATT against Wfdc15b -0.118
GGAAGAGGAGGAGUACAAGTT against Fnbp1 -0.0804
CCAUCUUCAGCAGUGGAAATT against Rph3al -1
CGUGUGCAAAGAAGCUAAATT against Mdm2 1
GCUCACUUAUCUACGUUUUTT against Trim15 0.639
GGUAGACGGAAUCUAUUUATT against Kcnj15 -1.31
GGACCAUGAGACGAUGGGATT against Dysf 0.167
GCUUGAUCGAAGAAAGACATT against Tdrd3 0.709
CCUAGAAGCUAAUUACCAATT against Saa4 -0.946
GGAACCUGAAAAUGUAUGUTT against Cxcl10 0.988
CGACCUUCAAGGCAAUAUUTT against Anapc2 -0.573
CCACUCAUUGUUCAUGGAATT against Olfr1490 0.798
GGAAGAAAAACAGAGGAGATT against Cts7 -0.877
GGGAAGCUAAUAAAAGCACTT against Rgs20 -0.902
GGGCUCCACUACCUAAUCATT against Gpr83 -1.07
GGGAUCAAAACAUACUGUGTT against Klra4 0.0891
GGCUUACUAACAGUUUUUGTT against Gem -0.29
GGCAGAGAUGGUGUUGAUGTT against Col1a2 -0.342
GGCUGAAAAACUCAAUUAUTT against Boll -0.813
GGAGCAGACUUUAAAAUGATT against Stau1 -0.626
GGCAAAUCUGAACAACAUUTT against Agt 1.16
GGAGGCCAAAGGACUGAUCTT against Hectd4 1.56
GGGUUACCAGACUAACAAATT against Stfa3 0.763
GCCAGAUCAUUGUAUCAAUTT against Tmx3 1.27
GGACAUACAAAUCUUCAUUTT against Mta2 0.886
GGCAGUUUGUUAAUGAAUGTT against Pcsk1 -0.901
CGAAUGGCUAUCAGUGAGGTT against Tbc1d20 -1.04
GAUUGUGCCUUAUCUCUAATT against Vmn1r203 1.28
GGAUAUACACAACAGGCACTT against Tceal9 0.422
GCCAAACAUUGGUGGACAUTT against H2-D1 0.835
GGGCUUCUUUGCCACACUUTT against Rho 0.761
GGACAUUAACGAGCUGAACTT against Ube2m 0.67
GGACUGGAAGAAUUUUUUGTT against Mrpl47 0.293
GCCCUUGAACGGAGAAUAGTT against Brk1 -1.59
CGGGUUCCCAGGAAUUAAGTT against Col4a6 0.304
GGGAGUUAUUUAAGAUUCUTT against Has1 0.0567
CGUACUCUUUCUUUAAUCCTT against Umod -0.622
GGCUACAAAUCCAACUAUCTT against Ppp1r32 0.181
GGAAGAGUUGGAAAUUUACTT against Gdpd3 -0.166
GGAACAAGGAAGUUAAGGATT against Olfr1044 0.251
GGCAAAAAGAUAGGAGCUGTT against Txn1 0.57
GGGAUCAUUGCUGUCCUCUTT against Adora2b -1.33
GCAUGAGUUAUCAUAAUCATT against Itgb2 1.04
CCUCUCAAGAAAUCGUGCATT against Trim47 0.978
GGAGUUACGGGAUUCCGUUTT against Kras 1.7
GGACUUCUUACUGGAAUCATT against Slc5a12 0.944
CCUAUCAAACUGACUUCAUTT against Castor2 0.309
GCAACCAUUUAAGAAGACCTT against Tnfrsf9 -0.301
GCAAUUUGCUCAUCUCUAATT against Dcc 1.89
GGAGGAUGAGAAAGAAGAGTT against Gja8 -0.176
GGAUAGGGAUUGGAGAUAUTT against Stn1 0.203
GGGAAAAGAGAGUGGUGUATT against Rab27a -0.26
GCUGGAGAUCUAAAAACAGTT against Mphosph10 1.54
GGAUGAAGAACUGACUCCGTT against Mboat2 -0.108
GGAUAAAGGCAAAGACAAATT against Rsrc1 0.891
GUUCCCGUUCUACGAGAAGTT against Foxl2 1.22
CGGGAUAUCAUUCUCCAUATT against Lnpep 0.62
CGGGAAGCAUCACUAUUUCTT against Nabp1 -0.822
GCUUCCAAUUACUUAUCCATT against Phc3 -0.0705
CCUCUUAGAUCAGGAUUAUTT against Usp37 0.991
GCGCACACCCUACUUGAUUTT against Pcdh20 1.08
CCAACACUAUUACUGUAAATT against Arg2 0.159
GCCGGAUCUAUUAAAGAAATT against Hdac2 0.134
GGCUUACUUCAUUUCAGUUTT against Zfp526 0.0808
CCCUUAAGUCUUUUUCCUATT against Celf2 -1.09
GCAGGCUCUGCAUGAAGCATT against Alpl -0.213
CGUAAGUCAGUGAUGCUAUTT against Srp19 1.38
AUUGGACUUCUACAUGGCUTT against Olfr207 1.43
GGCAGUUGUGAACUUUCUCTT against Telo2 0.243
GGCAUCCAGACAAGUGAUGTT against Zer1 0.699
CGAUCUGUGAUUGAACCACTT against Pak1 -0.0456
GGACAUCCAUUCAUGCUUUTT against Serpinb1b -0.529

z-score, active:
GGCAUAUCCUCCUUAUCCATT against Dazl -2.2
GCAGUAACUCCGGUAGUAGTT against Daxx 5.84
GCCAGUCCUUCAAGUGUAUTT against Jak2 4.16
GGAAGAGAGCCUCUGCCAATT against Ccnb2 2.28
GGAACCUUCUCCAAAGCAATT against Rpgrip1 -2.45
GGCAGAAUUUGAGCACUUUTT against B4galnt2 -2
GCACUUUGUAUGUCUAUCUTT against Tnfaip1 2.28
GCUCCGUGUUGACUCAAAATT against Foxg1 2.46
CACAGAACAUCAUCUCCCATT against Olfr887 -2.79
GCUAGUUAUCUAAUCUCUGTT against Nuak1 2.79
GCUCUCAGAUGACAUCACUTT against Supt5 -2.43
CGCGACAGAAUCAGUACAATT against Hnf4g 2.17
GGUAAAAGCUGUUUGAGAGTT against Smim3 -3.43
CCCAUGGAAUGAAAACAACTT against Gm4894 2.58
GGCCCUCAAACAGUGCAAATT against Chchd10 2.09
GCGGCAUGGACUUAGUAAATT against Fbxo5 3.11
GCAGAUGAUACCUGGGCAATT against Mtmr14 2.68
GGUGUACAGAUCUGUCUGGTT against Dkk1 2.33
CCAGCUAUGAAUCAGAAUGTT against Bend6 2.6
